From PubChem
Compounds with a hit are over-represented: about 3.5% of the library has one in this group of screens.
MITF primary = human MITF inhibition, primary screen. AlphaScreen MITF homodimerization, bead proximity signal. inhibition, % at 2.6 µM. hit rate 0.91% among 650,000; in the data active = inhibition above about 50%;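 also: 0% = vehicle wells with protein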
Target sequence (O75030 whole entry, looked up): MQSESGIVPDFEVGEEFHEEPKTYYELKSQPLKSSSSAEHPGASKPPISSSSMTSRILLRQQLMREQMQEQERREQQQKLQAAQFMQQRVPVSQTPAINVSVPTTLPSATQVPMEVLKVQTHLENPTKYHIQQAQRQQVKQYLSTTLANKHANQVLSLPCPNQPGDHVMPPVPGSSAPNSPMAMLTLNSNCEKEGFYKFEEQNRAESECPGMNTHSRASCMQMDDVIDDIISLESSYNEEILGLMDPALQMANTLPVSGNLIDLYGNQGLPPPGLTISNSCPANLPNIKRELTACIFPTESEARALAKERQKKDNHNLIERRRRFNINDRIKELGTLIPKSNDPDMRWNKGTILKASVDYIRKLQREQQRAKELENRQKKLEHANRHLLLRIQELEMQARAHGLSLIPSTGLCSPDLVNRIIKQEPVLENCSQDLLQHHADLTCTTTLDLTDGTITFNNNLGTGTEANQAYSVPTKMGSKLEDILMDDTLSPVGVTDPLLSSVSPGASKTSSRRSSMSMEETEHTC
TEAD-YAP block = TEAD-YAP interaction inhibition. HEK-TIYL cells, TEAD-Gal4/YAP UAS-luciferase luminescence. inhibition, % at 9.12 µM. hit rate 1.4% among 640,000; in the data active = inhibition above about 32%;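 also: 0% = median of test compound wells and 100% = reference inhibitor wells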
FBW7 activator = activators of human E3 ligase FBW7; Q969H0; AlphaScreen FBW7–phospho-cyclin E peptide binding, activator screen; normalized activity (activation), % at 26.1 µM; hit rate 0.13% among 650,000; AID 1259310; in the data active = normalized activity above about 1.9%;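 also: purified mutant Fbw7 with reduced substrate affinity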
GPR151 ag = human GPR151 activation; AID 1508602; Q8TDV0; activation, % at 11.2 µM; hit rate 1% among 650,000; PathHunter beta-arrestin GPR151 cells, luminescence; in the data active = activation above about 4.9%;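 also: 0% = median of compound wells and 100% = cells with positive control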
MITF inh conf = confirmation of human MITF inhibitors; inhibition, % at 2.6 µM; AlphaScreen MITF homodimerization, biotin/His-MITF beads; hit rate 16% among 4,700; shares compounds with MITF primary;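 active = inhibition above a cutoff derived from the DMSO control wells, cut at about 28% in these data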;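 also: 0% = MITF dimer wells with DMSO only; inhibitors lower the bead chemiluminescence by keeping MITF from dimerizing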
AlphaScreen DR = AlphaScreen optical interference, dose response counter-screen; shares compounds with MITF primary; AlphaScreen optical interference counterscreen, cell-free; IC50, µM; hit rate 6% among 480; call rule not given here
AlphaScreen intf2 = counter-screen: compounds optically interfering with AlphaScreen; shares compounds with MITF primary; LysRS AlphaScreen counterscreen, signal interference, triplicate; inhibition, % at 2.6 µM; hit rate 7.6% among 4,700;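 active = inhibition above a cutoff derived from the DMSO control wells, cut at about 30% in these data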
The depositor's hits bear a star.

What do the screens show for `Cc1ccccc1CN1CCN(CCOCCO)CC1`?
MITF primary: 69.1*; TEAD-YAP block: -4.5; FBW7 activator: -0.1; GPR151 ag: 0.2; MITF inh conf: 0.3; AlphaScreen intf2: 2.1

Results for COc1cccc(C2=CC(c3ccccc3F)n3c(nc4ccccc43)N2)c1 (stereo not drawn) ?
MITF primary: 11.3; TEAD-YAP block: -57.0; FBW7 activator: -0.1; GPR151 ag: 2.9

What do the screens show for `O=C(OC1CCCCC1=O)c1cccnc1Cl` (stereo not drawn)?
MITF primary: 12.8; TEAD-YAP block: -0.4; FBW7 activator: 0.1; GPR151 ag: 0.4

How did O=C(c1cccc(Cl)c1)N1CCN(Cc2ccccc2F)CC1 do in these assays?
MITF primary: 59.2*; TEAD-YAP block: 5.7; FBW7 activator: 0.1; GPR151 ag: 2.0; MITF inh conf: 6.7; AlphaScreen intf2: 7.4

What do the screens show for `Cc1ccc(/C=N/NC(=O)CCN2CCN(C)CC2)cc1`?
MITF primary: 54.1*; TEAD-YAP block: 1.0; FBW7 activator: -0.3; GPR151 ag: -0.1; MITF inh conf: 6.7; AlphaScreen intf2: -0.1

Results for O=C(O)c1n[nH]c2c1CCCCCC2 ?
MITF primary: -6.6; TEAD-YAP block: -11.0; FBW7 activator: -0.1; GPR151 ag: 0.9

Results for CC1Cc2ccccc2N1C(=O)CNCC(c1ccccc1)N(C)C (stereo not drawn) ?
MITF primary: 66.8*; TEAD-YAP block: -3.1; FBW7 activator: -0.7; GPR151 ag: -0.3; MITF inh conf: 16.0; AlphaScreen intf2: 25.1

How did COc1ccc(S(=O)(=O)n2c(SCc3ccc(Cl)cc3)nc3ccccc32)cc1 do in these assays?
MITF primary: -7.3; TEAD-YAP block: -13.4; FBW7 activator: -0.1; GPR151 ag: -0.9

How did C[C@@H](OCc1ccccc1)[C@@H]1NC(=O)[C@H]2CN(C(=O)NC3CCCCC3)CCN2C1=O do in these assays?
MITF primary: 79.7*; TEAD-YAP block: -1.2; FBW7 activator: -0.5; GPR151 ag: 2.7; MITF inh conf: 73.4*; AlphaScreen DR: >6.48; AlphaScreen intf2: -7.2

What do the screens show for `O=C(Oc1ccc(OC(=O)c2ccccc2)cc1)c1ccccc1`?
MITF primary: 0.3; TEAD-YAP block: -4.2; FBW7 activator: 0.0; GPR151 ag: 0.3

Results for COc1ccc(-c2[nH]nc3nc(-c4cc(OC)c(O)c(OC)c4)cc(C(=O)O)c23)cc1 ?
MITF primary: 69.8*; TEAD-YAP block: -4.2; FBW7 activator: 0.2; GPR151 ag: 0.9; MITF inh conf: 19.0; AlphaScreen intf2: 26.7

Results for COc1ccc(N=C2NC(=O)/C(=C\c3cc(OC)ccc3OC)S2)cc1 ?
MITF primary: -17.4; TEAD-YAP block: 19.1; FBW7 activator: -0.1; GPR151 ag: 2.7

What do the screens show for `COc1ccc(N(C(=O)/C=C/c2ccccc2)C2=CC3CCC(C2)N3C)cc1` (stereo not drawn)?
MITF primary: 56.2*; TEAD-YAP block: -32.9; FBW7 activator: 0.2; GPR151 ag: -2.7; MITF inh conf: 9.0; AlphaScreen intf2: 11.0

Results for C=CCn1c(SCC(=O)O)nc2sc(C)c(C)c2c1=O ?
MITF primary: 81.0*; TEAD-YAP block: 0.2; FBW7 activator: 0.0; GPR151 ag: -0.9; MITF inh conf: 4.0; AlphaScreen intf2: 23.3

Results for CN(/N=C/c1ccc(-c2ccc([N+](=O)[O-])cc2)o1)C1=NS(=O)(=O)c2ccccc21 ?
MITF primary: 18.2; TEAD-YAP block: 1.2; FBW7 activator: -0.1; GPR151 ag: -0.5

How did CCn1ccnc1C(O)(c1ccccc1)c1ccccc1 do in these assays?
MITF primary: 2.8; TEAD-YAP block: -7.2; FBW7 activator: -0.1; GPR151 ag: -0.7

What do the screens show for `COc1ccc(CN2CCN(Cc3ccccc3Cl)CC2)c(OC)c1`?
MITF primary: 79.8*; TEAD-YAP block: 0.0; FBW7 activator: 0.0; GPR151 ag: 0.7; MITF inh conf: 4.7; AlphaScreen intf2: 18.0

How did O=C1OC(c2cc(C3=N/C(=C\c4ccccc4)C(=O)O3)cc(C3=N/C(=C/c4ccccc4)C(=O)O3)c2)=N/C1=C\c1ccccc1 do in these assays?
MITF primary: 58.2*; TEAD-YAP block: 9.4; FBW7 activator: -0.2; GPR151 ag: -0.2; MITF inh conf: 30.5*; AlphaScreen intf2: 5.4

What do the screens show for `CCSc1nnc(NC(=O)CCC2CCCC2)s1`?
MITF primary: 10.3; TEAD-YAP block: 4.1; FBW7 activator: 0.4; GPR151 ag: -0.4

What do the screens show for `Fc1ccc(CN2CCN(CC3CC4C=CC3C4)CC2)cc1` (stereo not drawn)?
MITF primary: 78.6*; TEAD-YAP block: 7.5; FBW7 activator: 0.0; GPR151 ag: -0.3; MITF inh conf: 6.6; AlphaScreen intf2: 19.6

How did Cc1ccc(Nc2ncnc3c2c(-c2ccccc2)cn3-c2ccc(C)cc2)cc1 do in these assays?
MITF primary: -2.0; TEAD-YAP block: 5.3; FBW7 activator: -0.1; GPR151 ag: 4.3

How did COc1ccc(OC)c(CN2CCN(Cc3ccc(Br)cc3)CC2)c1 do in these assays?
MITF primary: 76.6*; TEAD-YAP block: -3.1; FBW7 activator: -0.1; GPR151 ag: -0.6; MITF inh conf: -0.1; AlphaScreen intf2: -0.9

What do the screens show for `COC(=O)CN1C(=O)S/C(=C/c2ccc([N+](=O)[O-])o2)C1=O`?
MITF primary: 61.7*; TEAD-YAP block: -11.1; FBW7 activator: 0.0; GPR151 ag: -0.2; MITF inh conf: 47.0*; AlphaScreen DR: >6.48; AlphaScreen intf2: 4.4

Results for COc1cccc(N=c2c([N+](=O)[O-])nn(-c3ccc(Cl)cc3)n2O)c1 ?
MITF primary: 1.5; TEAD-YAP block: 9.5; FBW7 activator: -0.4; GPR151 ag: -0.4

What do the screens show for `CCCCC(=O)NC(c1ccc2c(c1)OCO2)c1cc(Cl)c2cccnc2c1O` (stereo not drawn)?
MITF primary: 11.7; TEAD-YAP block: 2.6; FBW7 activator: -0.2; GPR151 ag: -1.9

Results for O=C1/C(=C\c2ccco2)CC2CC1C/C(=C/c1ccco1)C2=O ?
MITF primary: 51.8*; TEAD-YAP block: 0.5; FBW7 activator: -0.1; GPR151 ag: -1.7; MITF inh conf: 17.3; AlphaScreen intf2: -11.8

What do the screens show for `N#Cc1ccc(OCC(O)CNCCCN2CCCC2=O)cc1` (stereo not drawn)?
MITF primary: 50.6*; TEAD-YAP block: -3.5; FBW7 activator: -0.1; GPR151 ag: -0.9; MITF inh conf: -3.7; AlphaScreen intf2: 6.6

Results for COCCn1c(=S)[nH]c2cc(C(=O)NC(C)C)ccc2c1=O ?
MITF primary: 4.9; TEAD-YAP block: -4.3; FBW7 activator: -0.1; GPR151 ag: 1.7

How did NC(CSC1CCCCO1)C(=O)O (stereo not drawn) do in these assays?
MITF primary: -8.2; TEAD-YAP block: -14.6; FBW7 activator: -0.1; GPR151 ag: 1.5

Results for COc1cc(CN2CCN(S(=O)(=O)c3ccc(C)cc3)CC2)cc(OC)c1OC ?
MITF primary: 51.8*; TEAD-YAP block: 6.9; FBW7 activator: 0.8; GPR151 ag: -1.1; MITF inh conf: -0.6; AlphaScreen intf2: 11.9

What do the screens show for `CCCNC(=O)c1ccc2nc(N3CCN(Cc4ccc5c(c4)OCO5)CC3)sc2c1`?
MITF primary: 12.9; TEAD-YAP block: -2.4; FBW7 activator: 0.1; GPR151 ag: -1.5
